Compound activity (PubChem BioAssay)
Compounds with a hit are over-represented: about 4.5% of the library has one in this group of screens.
TIM10 inh: growth inhibitors of isogenic TIM10 control yeast, primary screen, counter-screen for tim10-1 yeast inhibitor project, luminescence, uHTS; S. cerevisiae TIM10 strain growth, BacTiter-Glo luminescence, 24 h; inhibition, % at 10 µM; actives 1.4% (n = 330,000); AID 463195, 2010;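 active = inhibition of 40% or more at the single tested concentration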;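 also: wild-type TIM10 isogenic control strain grown at permissive 25 °C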
NLRP3 yeast inh: NALP3 inflammasome inhibitors in reconstituted yeast, primary screen, luminescence, uHTS; Yeast reconstituted NLRP3/ASC/caspase-1, beta-gal luminescence, 24 h; inhibition, % at 10 µM; actives 0.39% (n = 330,000);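 active = inhibition of 50% or more; inactive = inhibition below 50%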;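 also: plate controls were induced DMSO wells for no effect and uninduced yeast grown without galactose for full effect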
tim23-1 inh: growth inhibitors of tim23-1 mutant yeast, primary screen, luminescence, uHTS; S. cerevisiae tim23-1 growth, BacTiter-Glo luminescence, 24 h; inhibition, % at 20 µM; actives 1.3% (n = 330,000); AID 463212, 2010;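 active = growth inhibition of the mutant yeast at or above 50%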;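 also: temperature-sensitive mutant grown at 25 °C; plate controls were DMSO-treated mutant yeast for no effect and medium wells lacking yeast for full effect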
tim10-1 inh: growth inhibitors of tim10-1 mutant yeast, primary screen, luminescence, uHTS | S. cerevisiae tim10-1 ts strain growth, BacTiter-Glo, 24 h | inhibition, % at 20 µM | actives 2.2% (n = 330,000);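 active = inhibition of at least 40%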;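 also: mutant grown at 25 °C; 0% = DMSO wells with yeast and 100% = wells holding no yeast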
PfHsp90 yeast 2: growth inhibition of PfHsp90-expressing yeast, primary screen, antimalarial PfHsp90 inhibitor project, S. cerevisiae, BacTiter-Glo luminescence, single point, set 2; BacTiter-Glo ATP, 48 h; yeast lacking PDR1 and PDR3 efflux regulators; actives 0.32% (n = 310,000); inhibition, % at 9.4 µM;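 active = every replicate shows inhibition above about 80%, whatever the replicate mean, limit read from the data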;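 also: 0% = DMSO neutral controls and 100% = 20 µM radicicol positive controls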
SKKanGAS inh: S. pyogenes SKKanGAS growth inhibitors in kanamycin, primary screen, streptokinase expression inhibitor project, SKKanGAS strain, BacTiter-Glo luminescence; AID 1662, 2009; inhibition, % at 7.5 µM; 6 h; actives 1.3% (n = 300,000);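 active = mean replicate score, as percent of positive control median, at least 50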;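 also: strain carries kanamycin resistance gene driven by streptokinase promoter and grows in 40 µg/ml kanamycin; loss of luminescence reflects streptokinase promoter inhibition or plain growth inhibition; 0% = median of DMSO wells and 100% = positive control at its reference dose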
The depositor's hits bear a star; u = inconclusive; x = not tested or not shown.

SMILES | TIM10 inh | NLRP3 yeast inh | tim23-1 inh | tim10-1 inh | PfHsp90 yeast 2 | SKKanGAS inh
CC1(C)CC(=O)C2=C(C1)c1c(ccc3ccccc13)NC2c1cc([N+](=O)[O-])cc([N+](=O)[O-])c1O (stereo not given) | 27 | 18 | 22 | 34 | -24 | 72*
Cc1cc(=O)oc2c3c(cc(OCC(=O)NC4CC4)c12)OC(C)(C)CC3 | -3 | 6 | 5 | 7 | 12 | 88*
O=C(NN1C(=O)c2cc(Br)ccc2NC1c1ccccc1Cl)c1ccncc1 (stereo not given) | 8 | 12 | 1 | 16 | -6 | -7
O=C(Nc1ccccc1C(=O)Nc1nnc(C(F)(F)F)s1)c1ccccc1 | -10 | 2 | 26 | 13 | -10 | 97*
COc1ccc(-c2cc(C(=O)N/N=C(\C)c3ccco3)c3ccccc3n2)c(OC)c1 | 5 | -7 | 8 | 16 | 2 | 54*
Cc1cc(NC(=O)CC2CCCC2)n(-c2nc3ccccc3[nH]2)n1 | 28 | 12 | 11 | 34 | 4 | 51*
Cc1c(C(=O)NN)[nH]c2ccc([N+](=O)[O-])cc12 | 4 | 10 | 8 | 24 | x | -5
COc1ccc(OC)c(S(=O)(=O)NCC(c2ccco2)N2CCc3ccccc3C2)c1 (stereo not given) | 18 | 11 | 22 | 27 | x | 2
Oc1cccc(-c2nc3c4c(ncn3n2)-c2ccccc2CC42CCCC2)c1 | 2 | 2 | 17 | 19 | 21 | 106*
O=C(NC(=S)N1CCN(c2c(Cl)cccc2[N+](=O)[O-])CC1)c1cccs1 | 35 | 33 | 23 | 24 | -19 | 76*
COC(=O)[C@@]1(C)[C@H]2C(=O)N(Cc3ccccc3)C(=O)[C@H]2[C@H]2CN=C(SCc3ccc(C)cc3)N21 | -5 | x | 49 | 25 | -1 | x
CCCCCCN1N=C(C)C(C(=O)c2ccc(Cl)cc2)C1=O (stereo not given) | 5 | 21 | 16 | 30 | -55 | 50*
CCc1ccc(-c2cc(C)no2)cc1S(=O)(=O)Nc1cccc(CN2CCCC2)c1 | 4 | 21 | 8 | -1 | -7 | u
O=C1/C(=C/c2ccncc2)CCC/C1=C\c1ccncc1 | x | x | x | x | 102* | 11
CCCC(=O)NC(c1ccc(N(C)C)cc1)c1ccc2cccnc2c1O (stereo not given) | -92 | 14 | 42 | -26 | 1 | 39
Cc1ccc(/C=C/C(=O)c2ccccc(=O)c2O)cc1C | x | x | x | x | 97* | 97*
CCCCCc1ccc(OCCOCCn2c[n+](C)c3ccccc32)c(CCCCC)c1 | x | x | x | x | 21 | 84*
CCN(CC(=O)Nc1ccc(NC(C)=O)cc1)C(=O)c1ccc(S(=O)(=O)N2CCCC2)cc1 | x | x | x | x | 14 | x
Cc1ccc(NC(=S)NC2CCSc3ccccc32)cc1C (stereo not given) | 27 | 20 | 45 | 27 | -36 | 61*
Cc1[nH]n(-c2nc(-c3ccc(Cl)cc3)cs2)c(=O)c1N=Nc1ccc(O)cc1 | 7 | 30 | 2 | -3 | -9 | 61*
Cc1sc2ncnc(SCc3ccc(C(=O)O)cc3)c2c1C | -11 | 24 | 31 | -6 | 2 | -7
Cc1cc(C)c2c(C)[nH]nc2n1 | -12 | 23 | 2 | -7 | x | 4
CC(C)CN(C(=O)CN1C(=O)NC2(CCc3ccccc32)C1=O)C1CCS(=O)(=O)C1 (stereo not given) | 0 | 18 | -11 | -11 | x | x
COc1cc(-c2c(C#N)c(N)nc3c2c(C)nn3-c2ccc(C)c(C)c2)cc(OC)c1OC | 11 | -1 | 12 | 11 | -12 | 50*
O=c1c2c(nc3c(-c4ccccc4)c[nH]n13)CCC2 | 9 | 10 | 9 | 19 | -5 | 16
SMILES | TIM10 inh | NLRP3 yeast inh | tim23-1 inh | tim10-1 inh | PfHsp90 yeast 2 | SKKanGAS inh
Oc1c(CN2CCCCC2)cc(Br)c2cccnc12 | 24 | 44 | 21 | 11 | 104* | 58*
Cc1ccc2sc(N3CCN(C(=O)c4ccc([N+](=O)[O-])o4)CC3)nc2c1C | -28 | 32 | 30 | 19 | x | 26
CCCCNC(=O)C(C#N)c1nc2ccccc2nc1N1CCN(Cc2ccc3c(c2)OCO3)CC1 (stereo not given) | x | x | x | x | 8 | x
COc1ccc(C(CC(=O)N2CCCC(C)C2)c2c(OC)cc(OC)c3c(-c4ccccc4)cc(=O)oc23)cc1 (stereo not given) | 15 | 7 | 22 | 22 | -29 | 67*
O=C(N/N=C/c1cc(Cl)c(O)c(Cl)c1)c1cc2c(ccc3ccccc32)o1 | -14 | -27 | 47 | 33 | 95* | 26
CN(C)/C=C/C(=O)c1ccc2noc(-c3ccccc3)c2c1 | 19 | 21 | 25 | 32 | 106* | 10
O=C(Nc1nnc(-c2cccs2)o1)c1cccc(C(F)(F)F)c1 | 5 | 2 | 6 | 7 | -107 | 92*
CC(=O)Nc1nnc(S(=O)(=O)N2CCN(c3ccc([N+](=O)[O-])cc3Cl)CC2)s1 | -3 | 18 | 16 | 6 | 8 | 55*
O=C(Nc1ccccc1)c1cccc(S(=O)(=O)NC2CCCC2)c1 | 8 | 14 | 3 | 8 | 7 | -9
O=C(CSc1nnnn1-c1cccc(F)c1)NC1CC1 | -9 | 3 | -2 | 2 | 1 | x
Cc1noc(C(C)C)c1C(=O)Nc1ccc(-c2nnc3n2CCCCC3)cc1 | -1 | 7 | 2 | -16 | -8 | x
CCNC(=S)N1CCN(c2ccccc2OCC)CC1 | 2 | 9 | 10 | 12 | 2 | -16
Cc1cc(Cl)ccc1N=C1N=C(N)c2ccccc21 | 14 | -12 | 13 | 11 | -16 | -1
O=C1c2cc(F)ccc2-n2c1nc1ccccc1c2=O | 9 | -3 | 30 | -11 | 90* | 39
CN(C)C(=O)CCc1ccc2c3c([nH]c2c1)[C@]1(C)[C@@H](C(=O)N2CCOCC2)C[C@H](CC(=O)NCc2cccc(C(F)(F)F)c2)C(=O)N1CC3 | 2 | x | 26 | 0 | -28 | x
CCOC(=O)O[C@]1(C(=O)OCCl)CC[C@H]2[C@@H]3CCC4=CC(=O)C=C[C@]4(C)[C@H]3[C@@H](O)C[C@@]21C | 7 | 17 | 5 | 11 | x | -3
O=c1c2ccccc2cnn1-c1nc2ccccc2[nH]1 | x | x | x | x | 72 | 58*
CCCc1nc2oc3c(Cl)ncnc3c2c2c1CCCC2 | 33 | 25 | 43 | 22 | 25 | 53*
CC(C)(C)C1CC=C2C(C#N)=C(N)C(C#N)(C#N)C(c3cccs3)C2C1 (stereo not given) | -6 | 12 | 20 | 18 | x | 54*
CC(=O)/C(=N/Nc1ccc(Br)cc1)N1CCCc2ccccc21 | 18 | 17 | 13 | 6 | -6 | 51*
Cc1ccc(S(=O)(=O)Nc2ccc(Cl)cc2)cc1NC(=O)c1cc2c(s1)CCCC2 | 8 | 13 | 15 | 27 | -9 | 53*
COc1cc(CN2CCN(Cc3ccc(C)cc3)C(CCO)C2)cc(OC)c1O (stereo not given) | 9 | -9 | 13 | 12 | 3 | 6
